Assay outcomes: PubChem, National Center for Advancing Translational Sciences (NCATS)
JMJD2A Tudor: JMJD2A Tudor domain (human) inhibition; O75164; AlphaScreen JMJD2A-Tudor / H3K4me3 peptide binding; Potency, µM (doses to about 114 µM), without a hit: top-dose activity change, negative = inhibition, usual class: inhibitors; hit rate 4.4% among 390,000; AID 504339; also: % is scaled to controls: 0 for no effect and ±100 for the full control effect; nearly all actives have a fitted effect of over 50% in size
PLK1 PBD block: PLK1 (human) polo-box domain binding inhibition. P53350. Plk1 PBD binding of FITC phosphopeptide, fluorescence polarization. Potency, µM, for the others: max response, negative = inhibition, usual class: inhibitors. hit rate 2.8% among 360,000; also: series mostly up to about 57 µM; % is scaled to controls: 0 for no effect and ±100 for the full control effect; nearly all actives have a fitted effect of over 65% in size
Target sequence (P53350 whole entry, looked up, the tested form may be a part): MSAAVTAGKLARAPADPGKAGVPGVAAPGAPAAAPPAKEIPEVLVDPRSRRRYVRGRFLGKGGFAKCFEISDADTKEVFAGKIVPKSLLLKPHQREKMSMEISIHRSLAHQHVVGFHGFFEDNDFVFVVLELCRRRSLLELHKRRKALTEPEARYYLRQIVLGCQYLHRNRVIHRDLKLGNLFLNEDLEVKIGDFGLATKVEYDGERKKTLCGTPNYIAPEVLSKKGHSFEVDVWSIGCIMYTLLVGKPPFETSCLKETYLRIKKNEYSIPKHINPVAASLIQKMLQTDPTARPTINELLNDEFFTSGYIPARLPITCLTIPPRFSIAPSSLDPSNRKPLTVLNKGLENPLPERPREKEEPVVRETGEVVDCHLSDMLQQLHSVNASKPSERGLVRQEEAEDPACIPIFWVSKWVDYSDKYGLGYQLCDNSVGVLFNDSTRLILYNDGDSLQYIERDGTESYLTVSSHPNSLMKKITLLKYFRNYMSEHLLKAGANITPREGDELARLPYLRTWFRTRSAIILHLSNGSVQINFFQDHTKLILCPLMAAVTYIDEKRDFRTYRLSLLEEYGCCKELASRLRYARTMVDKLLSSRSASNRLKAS
G9a block: G9a (human) methyltransferase inhibition; G9a H3K9 monomethylation, AlphaScreen, 2 h; Q96KQ7; hit rate 8.8% among 350,000; Potency, µM (highest dose often 102 µM), without a hit: at the highest dose activity, negative = inhibition, most hits filed as inhibitors; also: % is scaled to controls: 0 for no effect and ±100 for the full control effect; nearly all actives have a fitted effect of over 75% in size
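G9a (20 nM) preincubated 15 min RT with compounds, then 500 nM biotinylated H3K9 peptide and 20 uM SAM added; 2 h RT reaction. Monomethyl-H3K9 product detected by AlphaScreen with anti-H3K9me1 antibody, streptavidin donor and anti-rabbit IgG acceptor beads.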
HP1b binding inh: blocks HP1-beta chromodomain binding to methylated histone tails; AlphaScreen HP1-beta / biotin-H3K9me3 peptide binding; Potency, µM (top dose mostly 114 µM), inactives show at the top dose activity change, negative = inhibition, actives largely listed as inhibitors; hit rate 0.56% among 390,000; AID 540317; also: nearly all actives have a fitted effect of over 70% in size
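Compound inhibition of the preformed complex between 50 nM HP1-beta and 50 nM biotinylated H3K9me3 peptide was read by AlphaScreen. Buffer was PBS pH 7.4 with 0.01% Tween-20. Incubations ran 30 min at room temperature, with 10 ug/mL donor/acceptor beads.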
BAZ2B block: inhibitors of human BAZ2B bromodomain | Q9UIF8 | AlphaScreen BAZ2B-H3K14Ac peptide displacement | Potency, µM (doses to about 114 µM), for inactives: at the top dose activity change, negative = inhibition, actives largely listed as inhibitors | hit rate 4.4% among 360,000 | AID 504333; also: % is scaled to controls: 0 for no effect and ±100 for the full control effect; nearly all actives have a fitted effect of over 60% in size
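Compounds, titrated to a top concentration of 110 uM, were incubated 30 min at room temperature with preformed BAZ2B/acetyl-K14 H3 peptide complex (50 nM each). Proximity signal was measured by AlphaScreen after 20 min with beads.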
12-LOX inh: inhibitors of human 12S-lipoxygenase ALOX12 | P18054 | purified 12hLO, xylenol orange hydroperoxide absorbance | Potency, µM (series often up to 108 µM), for inactives: top-dose activity change, negative = inhibition, actives largely listed as inhibitors | hit rate 1.1% among 580,000; also: % is scaled to controls: 0 for no effect and ±100 for the full control effect
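Hydroperoxide product was detected by ferrous iron/xylenol orange as the 573 to 405 nm absorbance ratio. Arachidonic acid at 40 uM (final) was turned over for 30 min at room temperature by 150 nM human 12hLO, pH 7.0 Hepes buffer, after 15 min compound preincubation.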
* = called active by the depositor; i = inactive; ? = inconclusive; / = not tested or not shown; ! = not confirmed by another sample; [ ] = remark or other dose. An excerpt weighted towards active compounds, which were near 9% of everything screened. Calls follow the shape of the dose curve; as a rule, active = well fitted curve in the direction sought with a large enough effect; inconclusive = small, poorly fitted or top-dose-only effect, or another doubt; inactive = no such curve, though single readings can be large; an effect the other way counts as inactive or inconclusive. Potency is read from the fitted curve at half-maximal effect.

SMILES	JMJD2A Tudor	PLK1 PBD block	G9a block	HP1b binding inh	BAZ2B block	12-LOX inh
O=C1c2ccccc2C(=O)c2c1cccc2N1CCCC1	5µM*	-3%	4µM*	?	5µM*	-19%
Cc1ccc(/C=N/Nc2ccnc3cc(Cl)ccc23)c(C)c1	22µM*	27µM*	?	-1%	?	?
Cc1nn(CC(=O)Nc2cccc(C(F)(F)F)c2)c(=O)c2cccn12	?	27µM*	?	1%	-4%	10%
CCN(CCCNC(=O)CCn1c(=O)[nH]c2ccccc2c1=O)c1cccc(C)c1	-11%[57.1 µM]	-24%	10µM*	29%	-23%	?
O=C(NCCN1C(=O)S/C(=C/c2cccnc2)C1=O)c1cccs1	-14%	-9%	23%[12.7 µM]	59%	12%	-5%
Cc1csc(NC(=O)C2CSC3(C)CCC(=O)N23)n1 (stereo not drawn)	-5%	14%	/	42%	-8%	i
COc1ccc(C=CC(=O)c2ccc(OC)c(OC)c2O)cc1OC	50µM*	-9%	/	?	/	-12%
CCOC(=O)C1CCN(c2cc3c(cc2NC(=O)c2ccccc2F)n(C)c(=O)n3C)CC1	-23%	-18%	8%[0.0925 µM]	12%	50µM*	0%
c1ccc(-c2ccc3[nH]ccc3c2)cc1	-5%	-14%	-4%[0.501 µM]	23%	14%	?
Cc1ccc(-c2nc(C(=O)N3CCN(c4ccc(Cl)cc4)CC3)no2)cc1	/	/	/	/	/	41%
COc1cccc(C2C(C(=O)/C=C/c3ccco3)=C(O)C(=O)N2CCN2CCOCC2)c1 (stereo not drawn)	-31%	-6%	50µM*	28%	/	?
O=[N+]([O-])c1ccc(Cl)c(CN2CCN(c3ncccn3)CC2)c1	?	-2%	71µM*	-1%	?	?
O=C(c1ccc(N2CCCCC2)c([N+](=O)[O-])c1)N1CCOCC1	-18%	1%	6%[59 µM]	8%	7%	0%
CCN(CC)CCOc1ccc2c(c1)C(=O)c1cc(OCCN(CC)CC)ccc1-2	/	/	-43%[2.33 µM]	/	/	22µM*!
N/C(=N\c1nc2ccccc2o1)NC(=O)c1ccc(-c2ccccc2)cc1	/	/	/	/	/	11%
CC(Sc1nnc(N)s1)C(=O)c1c(N)n(C)c(=O)n(C)c1=O (stereo not drawn)	-10%	-11%	50µM*	8%	7%	-25%
O=C(NCc1ccccn1)c1ccc2c(c1)CCC2	/	/	/	/	/	56%
N#C/C(=C\c1c(Cl)cccc1Cl)c1nc2ccccc2[nH]1	-25%	-10%	1%	22%	-8%	0%
COc1ccc(NC(=O)CCSc2ccc(F)cc2)cc1	-15%	-2%	-35%	36%	14%	2%
Cc1ccccc1NC(=O)CC1SC(=O)N(c2ccccc2)C1=O (stereo not drawn)	-15%[11.4 µM]	11µM*	?	-14%	?	0%
Cc1ccccc1/C=N/Nc1ccnc2cc(Cl)ccc12	?	-1%	13%[59 µM]	5%	-6%	?
COc1cc(C(=O)NNC(=S)NC(=O)/C=C/c2ccccc2)cc(OC)c1OC	-12%	-12%	32µM*	-2%	-2%	?
COc1ccc(NC(=S)NC(NC(=O)c2cccc(C)c2)C(Cl)(Cl)Cl)c([N+](=O)[O-])c1 (stereo not drawn)	-14%[11.4 µM]	?	?	-38%	?	?
CC1CSc2nc3sc4c(c3c(=O)n21)CCCC4 (stereo not drawn)	-30%	?	20µM*	42%	-2%	?
Cc1cc(C(=O)Nc2cccc(/C=C/C(=O)O)c2)c(C)o1	-20%	-4%	?	8%	-38%	-11%
SMILES	JMJD2A Tudor	PLK1 PBD block	G9a block	HP1b binding inh	BAZ2B block	12-LOX inh
CC1C(C#N)=C(SCC(N)=O)NC2=C1C(=O)CC(C)(C)C2 (stereo not drawn)	?	27µM*	-44%	3%	10%	41%
O=C(CN1CCCC1=O)N1CCc2ncnc(N3CCOCC3)c2CC1	/	/	/	/	/	23%
COc1ccc2cc(C(=O)N3CCCC(NC(=O)C(C)C)C3)c(C)nc2c1 (stereo not drawn)	/	/	/	/	/	36%
N/C(=C\C(=O)/C=C/c1ccco1)C(F)(F)F	/	/	/	/	/	-75%
Nc1nonc1C(=O)OCC(=O)N1CCCCC1	-12%	-8%	-1%	5%	0%	-8%
O=C(OCC(=O)N1N=C(c2ccc(Cl)cc2)CC1c1ccco1)c1ccccc1O (stereo not drawn)	-20%	3%	18µM*	56%	-2%	29%
COc1ccc(N2CCN(Cc3oc(CO)cc(=O)c3O)CC2)cc1	?	-13%	?	46%	?	?
CCN1CCN(c2cc(C)c3cc(NC(=O)c4cc(OC)c(OC)c(OC)c4)ccc3n2)CC1	-26%	/	-13%[59 µM]	-23%	?	?
CC(=NNS(=O)(=O)c1ccc(C)cc1)c1ccncc1	/	-27%	/	/	/	-13%
Cc1nc2sc(C(c3cccs3)N3CCN(C(=O)c4ccco4)CC3)c(O)n2n1 (stereo not drawn)	-13%	0%	40µM*	50%	-28%	14%
COc1ccc(C(=O)CSc2nnc(CCc3ccccc3)n2-c2ccccc2)cc1	56µM*	1%	40µM*	17%	-1%	?
NC(=O)C1CCCN(Cc2ccc(Cl)cc2)C1 (stereo not drawn)	3.2µM*	2%	3.5µM*	-56%	79µM*	?
S=C(NCc1ccccc1)NC1CCCCC1	1%	2%	11%	26%	-19%	-29%
CCOC(=O)C1=C(C)NC(C)=C(C(=O)OCC)C1c1ccco1	-14%	-10%	/	15%	-11%	-10%
Cc1nc(/C(=N/O)C(N)=O)cs1	-15%[11.4 µM]	24µM*	13µM*	9%	50µM*	?
CCN(Cc1cc(=O)n2ccsc2n1)Cc1nc2cc(OC)c(OC)cc2c(=O)[nH]1	-7%[11.4 µM]	?	13µM*	11%	3%	1%
O=S(=O)(c1ccc(-c2nnc(SCc3ccccc3)o2)cc1)N1CCCC1	-1%	-7%	-3%	-30%	9%	-10%
C/C(=N\N=C1\NC(=O)C(CC(=O)O)S1)c1ccccn1 (stereo not drawn)	?	-3%	/	51%	50µM*	159%
COc1ccc(CCC(=O)N(C)CC(=O)Nc2ccc(N3CCOCC3)cc2)cc1	-13%	-8%	25%[59 µM]	7%	-19%	-14%
CCC(CC)c1nnc(NC(=O)CCS(=O)(=O)Cc2ccccc2)s1	-14%	24µM*	18µM*	6%	1%	?
CC1=C(C#N)C(C)C2=C(CC(C)(C)CC2=O)N1 (stereo not drawn)	3%[11.4 µM]	30µM*	6%[59 µM]	-2%	-20%	0%
[O-]/C(=C(\C(=S)NCc1ccccc1)[n+]1ccccc1)c1ccc(Cl)cc1	?	?	22µM*	?	-36%	?
CCn1c(SCC(=O)Nc2ccc(OC)c(OC)c2)nnc1-c1ccco1	-14%	-15%	2%	22%	0%	113%
O=C(NC1CCCCCCC1)c1ccccc1O	-1%[11.4 µM]	21µM*	14%	17%	2%	0%
